Parameters in all cases: scale not given: direction of the effect not stated beside the values
Experiment [1] has as its target Protein translocase subunit SecA (Escherichia coli (strain K12)) (UniProt P10408). Put plainly: Assay to Identify E. coli SecA ATPase Inhibitors. It is filed as functional. Conditions: 30 µM.
The target in experiment [2] is T1, Ubiquitin-activating enzyme e1, putative (Leishmania donovani (strain BPK282A1)) (UniProt E9BSI1).
T1 sequence (whole entry): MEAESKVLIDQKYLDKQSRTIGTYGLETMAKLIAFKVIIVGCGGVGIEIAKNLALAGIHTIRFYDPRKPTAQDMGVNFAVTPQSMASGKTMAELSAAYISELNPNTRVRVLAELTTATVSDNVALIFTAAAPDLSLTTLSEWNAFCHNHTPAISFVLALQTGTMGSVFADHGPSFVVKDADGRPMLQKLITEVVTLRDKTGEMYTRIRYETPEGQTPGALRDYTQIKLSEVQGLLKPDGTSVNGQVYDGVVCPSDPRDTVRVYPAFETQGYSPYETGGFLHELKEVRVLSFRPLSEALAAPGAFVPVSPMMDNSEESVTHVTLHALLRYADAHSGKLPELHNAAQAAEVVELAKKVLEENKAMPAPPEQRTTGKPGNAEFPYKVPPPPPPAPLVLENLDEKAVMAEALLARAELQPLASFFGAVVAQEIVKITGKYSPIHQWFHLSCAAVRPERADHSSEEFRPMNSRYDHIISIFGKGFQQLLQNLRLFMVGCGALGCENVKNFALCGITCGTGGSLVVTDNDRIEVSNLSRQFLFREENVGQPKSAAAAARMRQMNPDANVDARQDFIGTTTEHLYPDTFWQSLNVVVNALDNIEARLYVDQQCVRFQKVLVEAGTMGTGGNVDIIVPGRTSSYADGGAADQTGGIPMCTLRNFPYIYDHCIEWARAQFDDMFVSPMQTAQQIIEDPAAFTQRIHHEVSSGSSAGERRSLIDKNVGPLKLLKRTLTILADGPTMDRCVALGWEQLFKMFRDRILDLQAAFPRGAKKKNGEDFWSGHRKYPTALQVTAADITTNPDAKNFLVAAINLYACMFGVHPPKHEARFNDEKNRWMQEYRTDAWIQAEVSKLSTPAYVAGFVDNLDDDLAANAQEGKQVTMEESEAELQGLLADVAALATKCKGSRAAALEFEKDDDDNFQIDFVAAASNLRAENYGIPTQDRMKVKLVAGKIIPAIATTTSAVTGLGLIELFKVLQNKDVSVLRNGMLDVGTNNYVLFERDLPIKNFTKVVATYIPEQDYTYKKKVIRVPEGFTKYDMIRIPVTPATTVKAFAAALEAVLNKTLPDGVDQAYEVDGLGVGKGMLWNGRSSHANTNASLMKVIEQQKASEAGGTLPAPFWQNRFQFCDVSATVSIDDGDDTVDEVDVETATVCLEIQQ
Kind of experiment: Leishmania donovani Ubiquitin Activating Enzyme (LdE1). To be noted: 30 µM. It is filed as functional.

Experiment [3] addresses AMP-activated protein kinase, AMPK (Homo sapiens) (UniProt P54646+O43741+P54619+Q9UGJ0+Q9Y478+Q13131+Q9UGI9). Put plainly: AMP-dependent Kinase enzyme assay. An in vitro enzyme assay that detects ADP turnover that is directly proportional to AMPK activity. This uses naive AMPK that is activated during the assay with MK-8722. Conditions: 30 µM. Type of experiment: functional.

The target of experiment [4] is Sialic acid-binding Ig-like lectin 9 (Homo sapiens) (UniProt Q9Y336). Kind of experiment: Hs-Siglec9 ALPHAscreen SOP 20170721. Conditions: 10 µM.
Sialic acid-binding Ig-like lectin 9 (Homo sapiens), sequence (Q9Y336 whole entry): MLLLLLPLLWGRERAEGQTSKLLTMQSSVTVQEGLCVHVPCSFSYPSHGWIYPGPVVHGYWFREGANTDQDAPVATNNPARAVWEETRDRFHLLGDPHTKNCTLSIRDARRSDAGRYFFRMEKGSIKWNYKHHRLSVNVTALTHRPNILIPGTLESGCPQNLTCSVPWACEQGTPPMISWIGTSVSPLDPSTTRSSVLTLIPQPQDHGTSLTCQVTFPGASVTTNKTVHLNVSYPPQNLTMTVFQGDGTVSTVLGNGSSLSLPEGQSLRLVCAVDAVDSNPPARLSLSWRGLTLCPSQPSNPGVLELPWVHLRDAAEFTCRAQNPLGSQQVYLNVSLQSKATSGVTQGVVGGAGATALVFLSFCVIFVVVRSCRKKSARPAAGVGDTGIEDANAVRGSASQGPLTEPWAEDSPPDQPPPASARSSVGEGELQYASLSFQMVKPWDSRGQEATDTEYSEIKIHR
A further experiment concerns Trypanosoma cruzi. Put plainly: Trypanosoma cruzi phosphomannomutase and mannose-1-phosphate guanylyltransferase assay. Type of experiment: functional. To be noted: 10 µM.
Experiment [5] concerns the target T2, Arginase-2, mitochondrial (Homo sapiens) (UniProt P78540).
T2 sequence (whole entry): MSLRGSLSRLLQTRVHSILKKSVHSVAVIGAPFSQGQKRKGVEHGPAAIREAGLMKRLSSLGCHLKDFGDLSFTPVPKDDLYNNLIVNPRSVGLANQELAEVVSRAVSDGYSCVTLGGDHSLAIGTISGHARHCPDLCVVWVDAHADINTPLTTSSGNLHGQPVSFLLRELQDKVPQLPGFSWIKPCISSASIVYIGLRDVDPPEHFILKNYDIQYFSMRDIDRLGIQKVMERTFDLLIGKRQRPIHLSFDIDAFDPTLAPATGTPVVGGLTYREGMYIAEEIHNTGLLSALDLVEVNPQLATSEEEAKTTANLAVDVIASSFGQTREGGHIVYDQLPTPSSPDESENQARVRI
Put plainly: in vitro enzyme assay to detect the production of urea directly proportional to the activity of Arginase II. Note: in the data most compounds retested in dose-response had high values. It is filed as functional. To be noted: 33.3 µM.

For experiment [6], the target named is T3, Proteasome subunit beta (Trypanosoma cruzi) (UniProt O96673).
T3 sequence (whole entry): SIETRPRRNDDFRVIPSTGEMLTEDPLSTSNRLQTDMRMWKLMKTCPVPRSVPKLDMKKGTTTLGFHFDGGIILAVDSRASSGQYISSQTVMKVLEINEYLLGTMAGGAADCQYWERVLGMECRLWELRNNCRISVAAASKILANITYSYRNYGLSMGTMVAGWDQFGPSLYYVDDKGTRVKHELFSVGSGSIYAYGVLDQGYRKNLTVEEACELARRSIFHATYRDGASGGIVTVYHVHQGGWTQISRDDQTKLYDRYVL
Kind of experiment: Trypanosoma cruzi proteasome chymotrypsin-like activity (TcProtChymo) assay. Note: in the data most compounds retested in dose-response had high values. Conditions: 9.37 µM. Type of experiment: functional.

For the next experiment, the species on record is Homo sapiens. Kind of experiment: To identify inhibition of the IFN signalling (Jak-Stat) pathway via expression of an eGFP reporter gene under the control of an IFN-stimulated response element (ISRE) containing MxA promoter. Type of experiment: functional. Conditions: 30 µM.
Experiment [7] concerns the target T4, Tyrosyl-tRNA synthetase, putative (Trypanosoma cruzi (strain CL Brener)) (UniProt Q4DSP6).
T4 sequence (whole entry): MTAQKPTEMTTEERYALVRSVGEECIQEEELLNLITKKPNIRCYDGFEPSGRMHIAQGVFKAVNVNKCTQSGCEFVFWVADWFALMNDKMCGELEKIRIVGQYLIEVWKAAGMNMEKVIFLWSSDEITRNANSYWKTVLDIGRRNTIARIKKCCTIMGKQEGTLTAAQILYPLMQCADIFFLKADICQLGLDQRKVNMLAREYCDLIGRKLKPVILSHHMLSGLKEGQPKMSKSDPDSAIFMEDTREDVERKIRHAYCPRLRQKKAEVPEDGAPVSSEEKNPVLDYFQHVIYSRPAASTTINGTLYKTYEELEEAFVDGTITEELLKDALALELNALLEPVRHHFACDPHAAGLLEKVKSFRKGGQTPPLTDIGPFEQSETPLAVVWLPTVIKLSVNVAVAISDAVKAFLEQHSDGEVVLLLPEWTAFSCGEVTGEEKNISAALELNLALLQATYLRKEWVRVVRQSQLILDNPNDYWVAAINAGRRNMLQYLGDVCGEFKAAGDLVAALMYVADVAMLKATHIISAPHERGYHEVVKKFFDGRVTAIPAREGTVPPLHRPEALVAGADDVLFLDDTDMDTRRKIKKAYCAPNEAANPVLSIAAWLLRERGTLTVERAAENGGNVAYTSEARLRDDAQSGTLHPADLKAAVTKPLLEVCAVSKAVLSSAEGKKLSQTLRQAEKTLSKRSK
Kind of experiment: Trypanosoma cruzi tyrosyl tRNA synthetase (TcYRS) _High Tyrosine SOP. Note: in the data most compounds retested in dose-response had high values. It is filed as functional. To be noted: 30 µM.

Experiment [8] deals with T4, Tyrosyl-tRNA synthetase, putative (Trypanosoma cruzi (strain CL Brener)). Kind of experiment: Trypanosoma cruzi tyrosyl tRNA synthetase (TcYRS) SOP. Type of experiment: functional. To be noted: 30 µM.
The target of experiment [9] is Chromo domain-containing protein 1 (Saccharomyces cerevisiae (strain ATCC 204508 / S288c) (Baker's yeast)) (UniProt P32657). Put plainly: ScCHD-1 Enzyme Inhibition Assay. Note: in the data most compounds retested in dose-response had high values. It is filed as functional. Conditions: 30 µM.
Chromo domain-containing protein 1 (Saccharomyces cerevisiae (strain ATCC 204508 / S288c) (Baker's yeast)), sequence (P32657 whole entry, the tested form may be a part): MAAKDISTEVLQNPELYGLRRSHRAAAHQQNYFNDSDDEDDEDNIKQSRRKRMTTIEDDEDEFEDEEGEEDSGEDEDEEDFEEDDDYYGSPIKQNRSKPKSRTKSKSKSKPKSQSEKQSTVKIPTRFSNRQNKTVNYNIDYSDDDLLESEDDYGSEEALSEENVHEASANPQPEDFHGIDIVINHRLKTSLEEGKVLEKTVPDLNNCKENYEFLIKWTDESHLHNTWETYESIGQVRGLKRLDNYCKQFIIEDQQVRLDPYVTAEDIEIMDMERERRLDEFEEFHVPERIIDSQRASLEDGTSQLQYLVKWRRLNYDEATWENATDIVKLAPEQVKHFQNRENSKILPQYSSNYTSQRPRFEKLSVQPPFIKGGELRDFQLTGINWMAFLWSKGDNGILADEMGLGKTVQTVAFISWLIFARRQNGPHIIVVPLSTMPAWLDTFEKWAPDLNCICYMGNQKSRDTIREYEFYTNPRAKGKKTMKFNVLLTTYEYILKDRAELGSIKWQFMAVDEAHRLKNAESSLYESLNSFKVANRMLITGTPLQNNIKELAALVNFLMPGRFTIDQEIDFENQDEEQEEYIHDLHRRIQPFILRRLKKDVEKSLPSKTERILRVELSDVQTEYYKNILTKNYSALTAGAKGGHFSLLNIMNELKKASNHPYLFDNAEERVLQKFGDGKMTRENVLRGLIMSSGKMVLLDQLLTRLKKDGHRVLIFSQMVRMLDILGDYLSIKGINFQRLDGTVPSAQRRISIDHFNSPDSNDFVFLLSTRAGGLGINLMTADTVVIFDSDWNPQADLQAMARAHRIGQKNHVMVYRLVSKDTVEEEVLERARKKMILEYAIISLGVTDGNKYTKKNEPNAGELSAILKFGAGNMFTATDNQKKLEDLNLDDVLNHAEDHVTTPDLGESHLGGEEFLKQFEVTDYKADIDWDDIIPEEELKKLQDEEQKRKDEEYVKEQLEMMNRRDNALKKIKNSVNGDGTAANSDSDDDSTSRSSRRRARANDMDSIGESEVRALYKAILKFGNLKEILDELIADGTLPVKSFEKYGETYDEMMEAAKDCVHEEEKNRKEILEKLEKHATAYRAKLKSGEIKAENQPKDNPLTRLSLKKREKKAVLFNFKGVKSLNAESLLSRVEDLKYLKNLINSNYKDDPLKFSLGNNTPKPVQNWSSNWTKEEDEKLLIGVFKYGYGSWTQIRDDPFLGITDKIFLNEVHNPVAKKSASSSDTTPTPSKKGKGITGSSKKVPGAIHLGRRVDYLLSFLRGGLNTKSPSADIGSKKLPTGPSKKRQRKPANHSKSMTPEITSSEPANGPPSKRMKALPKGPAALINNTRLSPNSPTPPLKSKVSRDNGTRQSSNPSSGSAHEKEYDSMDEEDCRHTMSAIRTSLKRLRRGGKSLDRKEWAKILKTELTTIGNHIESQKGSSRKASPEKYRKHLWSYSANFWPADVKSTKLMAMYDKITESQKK

For some assays here: Entries with a potency or affinity are not part of this list.

Protein translocase subunit SecA (Escherichia coli (strain K12)), sequence (P10408 whole entry): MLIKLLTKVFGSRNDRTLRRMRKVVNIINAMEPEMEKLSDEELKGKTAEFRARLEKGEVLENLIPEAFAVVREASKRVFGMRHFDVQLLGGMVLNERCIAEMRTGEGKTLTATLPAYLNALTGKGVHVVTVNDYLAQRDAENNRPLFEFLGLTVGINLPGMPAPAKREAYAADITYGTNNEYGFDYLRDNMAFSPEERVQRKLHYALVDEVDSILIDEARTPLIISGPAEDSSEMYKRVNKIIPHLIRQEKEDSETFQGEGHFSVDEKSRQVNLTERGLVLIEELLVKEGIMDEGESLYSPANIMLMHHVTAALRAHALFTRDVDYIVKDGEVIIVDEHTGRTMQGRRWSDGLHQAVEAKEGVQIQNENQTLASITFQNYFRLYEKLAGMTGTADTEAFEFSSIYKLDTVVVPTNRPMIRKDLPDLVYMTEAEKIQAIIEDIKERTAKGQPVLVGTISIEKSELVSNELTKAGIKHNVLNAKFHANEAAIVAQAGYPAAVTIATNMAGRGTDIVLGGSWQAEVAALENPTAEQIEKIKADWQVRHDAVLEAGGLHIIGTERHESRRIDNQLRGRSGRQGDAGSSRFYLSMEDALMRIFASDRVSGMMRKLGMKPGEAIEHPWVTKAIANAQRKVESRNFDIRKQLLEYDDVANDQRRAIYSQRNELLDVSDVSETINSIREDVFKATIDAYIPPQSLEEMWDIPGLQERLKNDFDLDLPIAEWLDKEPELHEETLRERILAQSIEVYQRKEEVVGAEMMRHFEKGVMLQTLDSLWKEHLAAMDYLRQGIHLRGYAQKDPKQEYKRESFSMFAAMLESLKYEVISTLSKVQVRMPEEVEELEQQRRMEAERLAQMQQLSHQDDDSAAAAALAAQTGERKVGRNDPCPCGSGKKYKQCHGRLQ

With `CN(C)[C@@H]1CCN(C(=O)c2ccsc2)[C@H]1Cc1cnn(C)c1`, the Percent Effect in experiment [1] was -3.13%; in experiment [2], 0%; in [3], 12.6%; in experiment [4], 1.61%; in the experiment on Trypanosoma cruzi it was -3.15%; in [5], -1.63%. Also, the Percent Effect is 12.2% in experiment [6]; 4.21% in the experiment filed under Homo sapiens; 3.19% in [7]; -1.28% in experiment [8]; 2.12% in [9].
Consider `O=C1CC2(CCN(S(=O)(=O)C3CC3)C2)CN1c1cncnc1` (stereo not given), for which the Percent Effect in experiment [1] is 1.95%; in [2], 16%; in [3] it was -1.36%; in experiment [4], -1.59%; in the experiment on Trypanosoma cruzi, 1.54%; in experiment [5] it was -50.7%. For the same compound, the Percent Effect in [6] was 9.74%; in the experiment filed under Homo sapiens, 5.32%; in experiment [7], 6.25%; in experiment [8], 27.5%; in experiment [9], -4.67%.
On to `CN(CC(=O)N1CCCC1c1cnn(C)c1)c1ccc(Cl)cn1` (stereo not given), for which the Percent Effect was -8.15% in experiment [1]; 7.89% in [2]; -2.82% in experiment [3]; -3.87% in [4]; -7.56% in the experiment with Trypanosoma cruzi; 2.52% in [5]. Also, the Percent Effect came to 7.19% in experiment [6]; 6.79% in the experiment filed under Homo sapiens; 2.46% in [7]; 6.17% in experiment [8]; 0.471% in [9].
With `CCc1nc(CN(C)CC2CCN(CC(C)O)CC2)no1` (stereo not given), the Percent Effect in experiment [1] is -2.22%; in experiment [2], 0%; in experiment [3], -8.55%; in experiment [4] it was 0.164%; with Trypanosoma cruzi, 9.46%; in experiment [5] it was -2.86%. The Percent Effect is 1.03% in experiment [6]; -23.1% in the experiment listed under Homo sapiens; 2.65% in [7]; 7.32% in experiment [8]; -1.75% in experiment [9].
`CN1CCN(C(=O)Cc2cccc(F)c2)Cc2cccnc21`: the Percent Effect in experiment [1] is -3.84%; in [2] it was 2.6%; in experiment [3], -0.44%; in experiment [4], 1.15%; in the experiment with Trypanosoma cruzi it was 8.55%; in [5] it was -9.65%. The Percent Effect in experiment [6] was -0.499%; in the experiment listed under Homo sapiens, 6.92%; in experiment [7], 2.15%; in experiment [8], 3.7%; in experiment [9] it was -6.06%.
Regarding `CN1CCCC(c2cccc(Cc3ccccc3Cl)n2)C1` (stereo not given), the Percent Effect in experiment [1] was -3.49%; in [2], -4.05%; in experiment [3] it was 7.5%; in experiment [4], 3.2%; with Trypanosoma cruzi, 1.38%; in experiment [5], -3.48%. Moreover, the Percent Effect is 1.72% in experiment [6]; 5.26% in the experiment filed under Homo sapiens; 2.15% in experiment [7]; 1.3% in [8]; -7.93% in [9].
For `CN(CCCNc1cc(N2CCCC2CO)ncn1)S(C)(=O)=O` (stereo not given), the Percent Effect in [1] is -2.02%; in experiment [2], 8.22%; in [3], -20.8%; in experiment [4] it was 7.67%; in the experiment on Trypanosoma cruzi it was -1.96%; in experiment [5], 1.82%. For the same compound, the Percent Effect was 16.3% in experiment [6]; 8.58% in the experiment filed under Homo sapiens; 2.15% in [7]; 7.5% in experiment [8]; -5.59% in experiment [9].
On to `CN(CCOc1cccc(CN)c1)C1CCOCC1`, for which the Percent Effect is 1.04% in [1]; 2.7% in [2]; -5.71% in [3]; -2.08% in experiment [4]; 1.54% in the experiment with Trypanosoma cruzi; -5.24% in experiment [5]. Also, the Percent Effect is 7.41% in experiment [6]; -5.29% in the experiment listed under Homo sapiens; 1.59% in experiment [7]; 9.76% in [8]; 13.5% in [9].
Turning to `Cc1cnn(CCNCc2csc(-c3cccs3)n2)c1`, the Percent Effect was -2.47% in [1]; -2.63% in experiment [2]; 5.67% in experiment [3]; 8% in experiment [4]; -0.564% in the experiment on Trypanosoma cruzi; -1.92% in [5]. Besides, the Percent Effect in experiment [6] was 13.7%; in the experiment filed under Homo sapiens, 0.0858%; in experiment [7] it was -3.43%; in experiment [8] it was 0%; in experiment [9] it was 6.81%.
With `O=C(Cn1nc(-c2ccc(F)cc2)oc1=O)Nc1ccccc1`, the Percent Effect in [1] is 0.224%; in [2], 21.1%; in experiment [3], -0.861%; in [4], -9.34%; with Trypanosoma cruzi, 3.01%; in experiment [5], -2.3%. Besides, the Percent Effect in experiment [6] was 21.6%; in the experiment listed under Homo sapiens, 7.21%; in experiment [7], 6.37%; in [8] it was 21.9%; in experiment [9], -11.6%.

(Values after ChEMBL document CHEMBL3988442, “University of Dundee, Small-Polar-MMV Screening Library” (2021).)
